Test results reported in PubChem BioAssay AID493066 (National Center for Advancing Translational Sciences (NCATS), 2011).
Records with an inconclusive call do not appear. A number with no mark means an inactive call. Activity calls are given as the source filed them. Calls come from the whole dose curve; as a rule, active = well fitted cell-killing curve with a large enough effect; inconclusive = small, poorly fitted or top-dose-only effect; inactive = flat fitted curve, though single readings scatter.

Test: HBEC Cell Viability Secondary Assay for qHTS Assay for Epigenetic Modulators
Conditions: HBEC normal bronchial cells viability, ATP luminescence, 72 h; series mostly up to 46.1 µM; activity change, negative = viability loss: at the top concentration
Excerpt: NIH Molecular Libraries Screening Centers Network [MLSCN] NIH Chemical Genomics Center [NCGC] MLSCN Grant: 1 X01 MH079860-01 Assay Provider: Elisabeth D. Martinez, University of Texas SW Medical Center NCGC Assay Overview: This secondary assay characterizes selected actives identified in the qHTS of the Locus Derepression (LDR) assay (PubChem AID 1865). The LDR assay detects the derepression of a GFP reporter that is stably integrated in a region of the genome of murine c127i mammary cells that is presumably silenced. Compounds that cause derepression of the locus to express GFP are identified by enumerating GFP positive cells using a laser-scanning microplate cytometer. Selected LDR actives were assayed for killing of HBEC, a patient-derived normal bronchial epithelial line matched to HCC4017 (Pubchem AID XXX), a nonsmall cell lung carcinoma line from the same patient. The HBEC line assays the cytoxicity of test compounds on normal lung cells. Cell viability was measured using a luminescence-based detection reagent that measures cellular ATP levels.
NCGC Assay Protocol Summary HBEC cells were seeded at 125 cells/5 uL/well in white, solid bottom, 1536 well plates (Greiner). After 16-hour incubation at 37deg C and 5% CO2, 23 nL of compound were transferred into the assay plate via a pin tool. Plates were incubated 72 hours at 37deg C and 5% CO2, then 3.5 uL/well CellTiter-Glo(R) (Promega) detection reagent was added, plates were incubated at ambient temperature for 10 minutes and luminescence was measured by a ViewLux (Perkin Elmer) reader. For further details, see Johnson, RL, Huang, W, Jadhav, A, Austin, CP, Inglese, J, Martinez, ED (2008). A quantitative high-throughput screen identifies potential epigenetic modulators of gene expression. Anal Biochem 375: 237-48. […]

Q: Which Potency does the source give for COc1ccc2c(C)nc(Nc3nc(-c4ccccc4)cc(=O)[nH]3)nc2c1 here?
A: 8.88 µM (active)

Q: Which “activity change, negative = viability loss” value does the source give for CN(C)S(=O)(=O)c1cccc(NC(=S)N/N=C/c2ccco2)c1 here?
A: 3.62%

Q: For O=C(NN1C(=O)c2ccccc2NC1c1ccc([N+](=O)[O-])o1)c1ccc([N+](=O)[O-])cc1 (stereo unspecified), which Potency is on record?
A: 3.97 µM (active)

Q: For CCC(=O)N1CCN(c2ccc(NC(=O)c3ccc([N+](=O)[O-])o3)cc2Cl)CC1, which Potency is on record?
A: 0.705 µM (active)

Q: For O=C(CSc1cccc[n+]1[O-])c1ccccc1Br, which “activity change, negative = viability loss” value is on record?
A: 11.3%

Q: For CCOn1c(=O)c[n+]([O-])c2ccccc21, which “activity change, negative = viability loss” value is on record?
A: 3.63%

Q: For CC1=C/C(=N\NC(=S)Nc2cccnc2)CC(C)(C)C1, which Potency is on record?
A: 9.96 µM (active)

Q: For O=C1C=C(Nc2ccc(Cl)cc2)C(=O)N1c1ccc(Cl)cc1, which “activity change, negative = viability loss” value is on record?
A: -5.04%

Q: With CCc1nnc(NC(=O)c2cccc(C(=O)Nc3nnc(CC)s3)n2)s1 as the compound, how does the Potency read?
A: 0.705 µM (active)

Q: Which Potency does the source give for CCCC(=O)N1CCN(c2ccc(NC(=O)c3ccc([N+](=O)[O-])o3)cc2Cl)CC1 here?
A: 0.705 µM (active)

Q: Which Potency does the source give for Cc1ccc(C(C)C)c(OCc2ccc(C(=O)N/N=C/c3cccc(O)c3O)cc2)c1 here?
A: 14.1 µM (active)

Q: Which “activity change, negative = viability loss” value does the source give for COCCNC(=S)N/N=C(\C)c1ccccc1O here?
A: -4.12%

Q: For C/C=C/c1ccc(OCC(=O)OCC(=O)NC2CC2)c(OC)c1, which “activity change, negative = viability loss” value is on record?
A: -4.48%

Q: Which Potency does the source give for COc1cccc(/C=N/Nc2nc(Nc3ccccc3)nc(-n3nc(C)cc3C)n2)c1O here?
A: 11.2 µM (active)

Q: Which Potency does the source give for COc1ccccc1OCC(=O)N/N=C/C=C/c1ccc([N+](=O)[O-])o1 here?
A: 9.96 µM (active)

Q: Which “activity change, negative = viability loss” value does the source give for S=C(Nc1ccccc1)c1ccccn1 here?
A: -0.455%

Q: Which “activity change, negative = viability loss” value does the source give for COc1cccc(N2CCN(S(=O)(=O)c3ccc(-n4cnnn4)cc3)CC2)c1 here?
A: -18.1%

Q: Which Potency does the source give for COc1nc(Nc2nc3ccccc3c(=O)[nH]2)nc2ccc(C)cc12 here?
A: 3.15 µM (active)

Q: With NC(=S)N/N=C/c1ncc(C(F)(F)F)cc1Cl as the compound, how does the Potency read?
A: 6.28 µM (active)

Q: With CCCCOC(=O)Cn1c2ccc(OC)cc2c2nc3ccccc3nc21 as the compound, how does the Potency read?
A: 14.1 µM (active)

Q: For COc1ccc2c(C)cc(SCC(=O)N(C)C3CCS(=O)(=O)C3)nc2c1 (stereo unspecified), which “activity change, negative = viability loss” value is on record?
A: -9.91%

Q: For CC1=NN(c2nc3ccccc3[nH]2)C(=O)C1Cc1ccccc1 (stereo unspecified), which Potency is on record?
A: 7.05 µM (active)

Q: For COc1ccc(C(=O)/C=C/Sc2nc3ccccc3o2)cc1, which Potency is on record?
A: 3.15 µM (active)

Q: Which Potency does the source give for CCOc1ccc(NC(=O)c2nc(S(=O)(=O)Cc3ccccc3F)ncc2Cl)cc1 here?
A: 2.23 µM (active)

Q: With COc1ccc(NC(=O)CSc2nc3c(oc4ccccc43)c(=O)n2Cc2ccco2)cc1Cl as the compound, how does the Potency read?
A: 7.05 µM (active)

Q: With O=C(N/N=C/c1ccccn1)c1cc(-c2ccc(Cl)cc2)nc2ccccc12 as the compound, how does the Potency read?
A: 7.05 µM (active)

Q: Which Potency does the source give for N=c1n(CC(=O)c2ccc([N+](=O)[O-])cc2)c2ccccc2n1Cc1ccccc1Cl here?
A: 11.2 µM (active)

Q: With CCN(CC)CCCNC(=O)CSc1c2c(nc3cc(Cl)ccc13)CCCC2 as the compound, how does the Potency read?
A: 19.9 µM (active)

Q: For Cc1ccc(/C=[N+](\[O-])c2ccc(N(C)C)cc2)c2nsnc12, which Potency is on record?
A: 9.96 µM (active)

Q: With C(=N\Nc1nc(-c2ccccn2)nc2ccccc12)/c1ccccc1 as the compound, how does the Potency read?
A: 3.15 µM (active)

Q: Which Potency does the source give for O=[N+]([O-])/C(C=Nc1ccccc1O)=C\Nc1ccccc1O here?
A: 28.1 µM (active)
